Results published in the supplement of paper PMC3334620.
Whole data set: some 33,000 sequences, median “E-score (-0.5 to 0.5)” near -0.016, cut for the highest 2% near 0.31. The sample holds the highest values, similar sequences and a random draw of the others, so the mix is not that of the screen.

Each sequence was assayed against Cst6 (UniProt P40535) (assay: PBM E-score (8-mer binding enrichment) (E-score (-0.5 to 0.5)); higher = stronger / more preferred TF binding). Details: protein concentration: 200 nM; construct: GST-DNA-binding domain.
Sequence of UniProt P40535 (P40535 whole entry, the tested form may be a part): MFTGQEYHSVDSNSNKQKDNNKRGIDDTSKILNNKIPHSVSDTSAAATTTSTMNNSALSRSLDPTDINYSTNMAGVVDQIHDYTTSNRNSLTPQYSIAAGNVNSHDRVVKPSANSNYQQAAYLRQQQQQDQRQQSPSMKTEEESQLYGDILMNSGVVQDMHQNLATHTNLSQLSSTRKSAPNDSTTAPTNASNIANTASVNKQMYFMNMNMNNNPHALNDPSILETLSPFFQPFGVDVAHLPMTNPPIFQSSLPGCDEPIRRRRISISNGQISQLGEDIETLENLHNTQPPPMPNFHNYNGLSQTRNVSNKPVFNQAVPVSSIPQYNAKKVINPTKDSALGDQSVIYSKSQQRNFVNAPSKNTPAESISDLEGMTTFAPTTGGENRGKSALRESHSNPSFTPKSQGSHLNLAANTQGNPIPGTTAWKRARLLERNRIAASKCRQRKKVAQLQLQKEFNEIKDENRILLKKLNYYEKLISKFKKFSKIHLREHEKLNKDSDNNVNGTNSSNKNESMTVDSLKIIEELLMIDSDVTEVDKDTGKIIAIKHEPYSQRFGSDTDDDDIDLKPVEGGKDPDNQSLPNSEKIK
Outline: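 Yeast transcription factors, full-length or as DNA-binding domains, were expressed with a GST tag using PURExpress in vitro transcription/translation. At about 100-200 nM they were applied to universal all-10-mer Agilent arrays, double-stranded by primer extension on fresh or once-stripped slides. Fluorescent anti-GST detected bound protein, and masliner normalised the scans. E-scores for ungapped eight-base words, pooled with reverse complements, came from the Universal PBM Analysis Suite.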

Sequence | PBM E-score
CGTAATGC | 0.365
GGAGGTAA | -0.0533
CATCGTCC | 0.14
AAAGCGCC | 0.113
AGAAAAGG | 0.0591
ACGATGTC | 0.0231
GTAATTTA | 0.333
GTATGACA | 0.323
CACCGTTC | -0.0919
CCGTCACG | 0.176
AATGTCAC | 0.308
CTAGTTCC | 0.0382
ATTTCAGC | 0.00693
GAGCCAGC | -0.299
GCTAACCC | -0.223
CACCCCGG | -0.19
TCTTGACA | 0.053
GCCGTGAA | 0.184
CATGACAC | 0.328
CATGACGG | 0.38
CAGCGTCA | 0.279
GGGTTAAA | -0.06
GCGCTGCA | -0.0118
CAATTAGG | 0.0223
GCGGCAGC | -0.104

Sequence | PBM E-score
GCGCGGCA | 0.264
ATGTAAAA | 0.144
ATCCTATC | -0.0914
TTCTGCAA | 0.138
GCACGGCA | 0.353
GCGCTCAA | -0.165
TCACGCAA | 0.375
CATCAAGG | -0.0962
ATGACATG | 0.351
AAGTCACC | 0.188
CACCCTCA | -0.212
TGAACCAA | 0.184
AATGAAAA | 0.236
AAGATGTA | 0.169
TCAGCGCA | -0.176
AGGTAATG | 0.101
TAGCCCGA | -0.177
ACGGTTCC | -0.0941
ACGCTATC | 0.093
AAAAGAGG | -0.121
GCGCCGCC | 0.25
ATACATAC | 0.0814
CTTCCCAC | 0.0313
CATCCAGC | -0.0585
CATCATAC | 0.374

Sequence | PBM E-score
AGATGATC | 0.0705
TGTCGTAA | 0.303
CAAGCGAG | -0.00525
ACAAGGCG | 0.223
GTCATCGA | 0.348
GGGGAGAA | -0.161
TAACCCTA | -0.197
GTCTAGAA | -0.0503
ATTCAGTA | 0.164
TTATCCAA | 0.162
CACACAAA | 0.165
AGTCATAC | 0.144
ATTGGCCC | -0.36
AATTACGT | 0.462
GGGTCACC | -0.153
AGTGACGG | 0.301
GATGATCA | 0.171
CGGAAATA | 0.155
CGACACAC | 0.0466
GTCAGTGA | 0.308
AGACGTCG | -0.103
CTGAAATC | 0.0366
ACACCACG | -0.0337
AGCTGCGA | -0.198
CATTTCAA | 0.222

Sequence | PBM E-score
ATGATGCA | 0.362
AGATGATG | 0.346
GACGTACC | 0.349
GGCGTAAC | -0.0656
AATTATTA | 0.321
GGTCATTA | 0.178
CACGTCCC | -0.216
ATGTCAGA | 0.221
CAAAGGTG | -0.0715
AGTGACCA | -0.105
AGAACCGA | -0.127
CGTGCGGA | 0.0478
GAGTCATA | 0.144
ATGAGGTA | 0.312
GATACCGC | -0.0789
AACTCTGT | 0.0458
CATCCGCG | 0.151
ATTATGGC | 0.0901
GGGAAAGA | -0.0768
CAACACCC | -0.142
ACCGGTCA | -0.0152
AGTGACGA | 0.399
AGGGTGAG | -0.176
CACGGCGC | 0.357
CTAGACTC | -0.329

Sequence | PBM E-score
AGCGTCCT | -0.276
GCGCCGAA | 0.132
AACGTTGC | -0.0467
ACGACGCA | 0.145
GCCGTCAC | 0.334
CCGCGTCG | 0.0654
GTGACGGA | 0.352
ACGGCAGA | 0.064
CGTCACCA | 0.484
AACTCGAG | -0.0652
CATTATCA | 0.137
CGGATGTA | -0.0158
CATCATTC | 0.223
TACGTACA | 0.336
CCGATTTC | -0.121
AAAACGCG | 0.205
AATGATGG | 0.186
TACCGTCA | 0.345
TGATCGCA | 0.0445
GCACGTTA | 0.0802
AGAGGTAA | -0.119
CATGATGC | 0.28
GAAGAACC | -0.119
GACGGCAC | 0.23
CATGACCA | 0.0978

Sequence | PBM E-score
GGACATCA | 0.188
CTAGGATA | -0.125
AAGTCATA | 0.283
AGCCGCGC | 0.18
CTACGTAA | 0.451
ATTTCACG | -0.00077
CGTCAACG | 0.344
CTATCATC | 0.0729
GGTGTCTA | 0.0529
ACAACCAC | 0.133
AATCCACC | -0.121
CGTAGATC | 0.143
ATCAAGGA | -0.0436
AATCGTCT | 0.11
CCATATAA | 0.105
GCTCCGAA | -0.0443
ATTATGAG | 0.22
CGAACCCG | -0.251
GAAACCTA | -0.148
CATCATCA | 0.409
CGTAATAG | 0.318
GCACGTAA | 0.232
CGCTGACC | -0.0695
AAGTAAAG | -0.172
CCACCTCA | -0.114

Sequence | PBM E-score
AAGAACAG | 0.0582
AGTCACTA | 0.209
AGTGATGG | 0.0422
CTCATACA | 0.116
ACGTGACA | 0.248
CAGCTCTC | -0.172
CAGCCAAA | 0.0814
AGCTTGGA | -0.274
CTATATTA | 0.333
CCTCATCC | -0.272
CCCAGGGA | -0.37
GACGCGGC | 0.318
ACTCTGGA | 0.109
ACGGCACT | 0.352
CAGGCATC | -0.213
AACGTCTG | 0.0755
ACGAGTAA | 0.141
GACTGCTC | -0.26
ATACAGAC | 0.128
CTAATGAC | 0.252
AGTATGAT | 0.235
AAGATGAT | 0.229
TAAATTAA | 0.127
CCGCCGGA | -0.149
AGACGGCG | 0.305

Sequence | PBM E-score
CTGATGCA | 0.0731
ATCATGAG | 0.146
CGTCATGA | 0.461
GTCACCAA | 0.315
AAAATAAC | 0.178
TCCATAAA | 0.123
GCACGTCA | 0.459
GCGACGCA | 0.0151
GTCACCAC | 0.373
ATTCGTCG | 0.0126
CTACTCCC | -0.156
ACGCCGAA | 0.0504
ATTATTAC | 0.339
AATGATCT | 0.215
AAATACAC | 0.141
CAGTGACA | 0.248
AGGCGGCA | 0.119
GGCGGGCA | -0.0394
ACCTTGTA | 0.0757
GTAAATAA | 0.176
ACCTAGGG | -0.159
CAAGTGCC | 0.0401
GCCGTATA | 0.367
GGTCAACA | -0.0567
ACGGGACG | -0.0627

Sequence | PBM E-score
ACCGGGAG | -0.317
ACAATGAC | 0.336
ATACGGCG | 0.36
CCAATGAC | 0.314
CCCTTCCG | -0.274
GTCTCCCA | -0.244
ACGGCATC | 0.375
CACCGTCC | -0.173
AAATGACA | 0.298
ATATAAAT | 0.321
AATGTAAG | 0.192
CTGAGGTA | 0.0121
GGAGAATA | 0.103
AATGCCGG | -0.0561
ACCCCTTG | -0.33
AGCGCGTA | 0.177
ACAATGAT | 0.269
GGTCATGA | 0.239
TATCACCA | 0.123
ATGTCAGC | 0.225
CCTCACAG | -0.0712
CTTACGTA | 0.466
GGGATGTA | -0.0844
ATTCTGCC | 0.124
ATCATTAG | 0.19

Sequence | PBM E-score
TGCGTAAA | 0.218
CGATTGTA | 0.0905
ACTTAGCA | -0.0634
CGGAGAAA | -0.0341
ATGATTAG | 0.158
GAGACATA | -0.00422
AGTCATAA | 0.217
CGGTCGTA | -0.304
CTCAAAAC | 0.175
AGTACATC | -0.0114
CATACTCC | 0.0426
ATTAGGTA | 0.261
CAAACCTC | -0.272
ACCGGGTG | -0.19
ATATTTAA | 0.355
GTTGCGTA | 0.264
AAATATTA | 0.286
TCGCCTAA | -0.0175
TCATCACA | 0.252
GTGCCGCA | 0.362
TGATGTAA | 0.488
ACTGTGGG | -0.0161
GCGATGAC | 0.413
ATTTTATA | 0.321
AATATTGG | 0.0316

Sequence | PBM E-score
CGGAGAGC | -0.0924
CAGACAAG | -0.14
CACCGTCG | -0.174
ATGACACC | 0.228
CTGCTCCC | -0.174
CGGCCGCC | -0.0119
GAGACCCC | -0.279
ACTGTCAC | 0.141
CAGAGGAG | -0.0824
CATAAGAA | 0.342
ATCATCTA | 0.151
CGACGGCA | -0.00873
CGTCAAGC | 0.0721
TTCACAAA | 0.0753
CAGGATGC | -0.125
ACGCCACG | 0.0785
AGACGTCA | 0.484
GCGTCATA | 0.463
AGGGCGGG | -0.0957
ATGCCTCA | 0.11
GTGCTATA | 0.0846
TGCCTTAA | -0.0513
CTACTCAC | 0.212
CATCACCA | 0.372
TTCCAAAA | 0.0844

Sequence | PBM E-score
ACGGCACG | 0.348
AAAGGGAG | -0.152
GTGCCGTA | 0.389
CATCAAAG | 0.0154
ACGGGCAC | -0.105
CCGTCAGC | 0.0302
ACACACCT | 0.0393
GGTCATAC | 0.151
GGAGCATA | -0.00076
ATCCCGGA | -0.249
CGGGGCTC | -0.307
AATGAAAG | 0.168
GATTACGA | 0.364
ACGATGAT | 0.206
ATCATGCA | 0.109
CACGTAAC | 0.262
TCTAACCA | 0.057
ACGGCATA | 0.245
AGACCACC | -0.137
GGTCACTA | 0.0296
GTTGGGAA | -0.0904
ATGCATTA | 0.255
GGGTCATA | -0.0664
ATGACACG | 0.256
AATTAATC | 0.197

Sequence | PBM E-score
AACACCTC | -0.0672
ATTGACAG | 0.0614
AGCGGAAT | -0.0286
AGGGACAT | -0.181
TATATACA | 0.161
AATTAATT | 0.311
AAGGTAAT | 0.129
GAAATTAA | 0.334
ATATGATC | 0.234
CGAACGAA | 0.0744
CGCCGTGA | 0.221
CAACGTTG | 0.31
CTCGTTCA | 0.022
ACAGCCCC | -0.228
CACATCAG | -0.0727
TAATGAAA | 0.261
CGAGACTA | 0.0119
AAGGGAAT | 0.112
ATTTGTTA | 0.22
ACAGGAAG | -0.0175
AGATGTCA | 0.298
GTTGTTCA | 0.0498
AGGCGTGG | -0.196
AATACGTC | 0.323
TTAAAAAA | 0.306

Sequence | PBM E-score
ATGCGGCA | 0.312
AGCTATGA | 0.101
ATGACAGA | 0.243
CCGACGTA | 0.0226
GGGGTGAC | 0.284
CTAATGGA | -0.085
TACCCGAA | -0.133
AATTACAT | 0.318
ACAGAGAT | 0.178
CTACGTCC | -0.0878
CGCGCCGC | 0.326
CAGACGCA | -0.0613
GGACATAA | 0.0407
AGTCATCA | 0.0814
AGTATGAG | 0.0817
ACGTATAC | 0.307
AGATTACC | 0.144
CCTCACGC | 0.22
AACTGATT | 0.0959
